# Results taken from PubChem BioAssay.
# Activity calls are given as the source filed them. Unless noted, no rule for the calls is given here.
# Key:
# [1] = system: XIP peptide (Xip251-270) binding; assay: small-molecule binders of XIP peptide, primary screen, biochemical, small-molecule microarray, fluorescence 635/667 nm, 0.1 µg/mL protein (AID 1182); settings: fluorescent protein binding, 635 nm, higher = more signal, called active from +8 up or from −8 down
# XIP peptide (Xip251-270) = assay: small-molecule binders of XIP peptide, primary screen, biochemical, small-molecule microarray, fluorescence 635/667 nm, 0.5 µg/mL protein (AID 1183); settings: small-molecule microarray binding, fluorescence 635 nm; higher = more signal
# [2] = Plasmodium falciparum growth inhibition, primary screen, strain 3D7, DAPI fluorescence, 100 nL (AID 1184);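 also: parasites grown inside human red blood cells in medium with human serum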; settings: P. falciparum 3D7 growth, 3 d, higher = more signal
# [3] = target: Homeobox protein Hox-A13 (Mus musculus) (UniProt Q62424); assay: inhibitors of HoxA13-DNA binding, primary screen, biochemical, fluorescence polarization, labeled oligonucleotide (AID 1185); settings: 15 min, higher = more signal, called active from +8 up or from −8 down
# Homeobox protein Hox-A13 (Mus musculus), sequence (Q62424 whole entry, looked up): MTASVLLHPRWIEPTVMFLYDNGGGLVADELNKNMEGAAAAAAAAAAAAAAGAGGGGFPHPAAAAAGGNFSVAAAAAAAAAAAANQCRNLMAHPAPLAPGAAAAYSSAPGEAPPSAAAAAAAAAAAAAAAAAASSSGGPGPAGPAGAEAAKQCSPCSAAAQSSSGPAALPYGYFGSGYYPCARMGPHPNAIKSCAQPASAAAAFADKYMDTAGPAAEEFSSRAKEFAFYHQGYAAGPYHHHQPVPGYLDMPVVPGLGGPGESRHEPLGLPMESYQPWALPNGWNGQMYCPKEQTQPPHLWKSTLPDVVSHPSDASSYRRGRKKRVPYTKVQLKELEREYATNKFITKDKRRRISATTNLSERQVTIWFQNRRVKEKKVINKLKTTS
# [4] = inhibitors of hydroxyurea-induced Chk1 phosphorylation, primary screen, imaging, HeLa, phospho-Chk1 antibody, percent positive cells (AID 1186); settings: hydroxyurea-induced phospho-Chk1 immunofluorescence imaging, higher = more signal
# [5] = inhibitors of hydroxyurea-induced Chk1 phosphorylation, primary screen, imaging, HeLa, phospho-Chk1 nuclear intensity (AID 1187); settings: hydroxyurea-induced phospho-Chk1 immunofluorescence imaging, higher = more signal
Compound,composite z-score [1],composite z-score (XIP peptide (Xip251-270)),z-score [2],z-score [3],z-score [4],z-score [5]
COCCOC(=O)N1C(=O)[C@@]2(c3cc(C#CCNC(N)=O)ccc31)[C@H](c1ccccc1OCCO)N1[C@H](c3ccccc3)[C@H](c3ccccc3)OC(=O)[C@H]1[C@@H]2C(=O)N1CCCCCCC1,0.564 (inactive),0.824,-2.13,0.831 (inactive),-0.0593 (inactive),-0.191 (inactive)
CCCCC(=C=CC[C@@H](O)c1ccc(OCCO)cc1)CCO,0.218 (inactive),0.336,-1.39,-3.71 (inactive),0.102 (inactive),0.509 (inactive)
C#CCN(C(=O)OC(C)(C)C)[C@H](CO)c1ccccc1,-0.235 (inactive),-0.182,-0.333,-3.85 (inactive),-0.306 (inactive),-0.368 (inactive)
COCCCNC(=O)[C@@]1(CCC(=O)OC(C)(C)C)N=C(c2ccc(OCCCO)cc2)O[C@H]1c1ccccc1,0.809 (inactive),0.754,-0.0488,-4.75 (inactive),0.185 (inactive),0.633 (inactive)
[N-]=[N+]=Nc1ccccc1C[C@]1(C(N)=O)COC(c2ccc(OCCCO)cc2)=N1,0.29 (inactive),0.546,-1.88,-4.74 (inactive),-0.393 (inactive),-0.137 (inactive)
C=CCNC(=O)[C@@H]1[C@H]2C(=O)O[C@H](c3ccccc3)[C@H](c3ccccc3)N2[C@H](c2ccc(OCCO)cc2)[C@@]12C(=O)Nc1ccc(C#CCNC(N)=O)cc12,2.5 (inactive),0.561,0.175,-3.63 (inactive),0.286 (inactive),0.0132 (inactive)
CN(C)CCCCNC(=O)[C@H]1C[C@H]2C(=O)N[C@@H](CCCCN(C)C)C(=O)N2[C@H]1c1ccc(O)cc1,0.0043 (inactive),0.269,-0.435,0.0335 (inactive),-1.63 (inactive),-1.46 (inactive)
CC1C2C(CCCO)=CC(C3C(=O)N(C(N)=O)C(=O)C23)N1Cc1cccc(OC(F)(F)F)c1 (stereo unspecified),1.51 (inactive),0.256,-0.128,-7.99 (inactive),0.37 (inactive),0.181 (inactive)
CO[C@H]1O[C@H](CO)[C@@H](OC(=O)Nc2cccc(F)c2)[C@H](OC(=O)Nc2ccc3c(c2)OCO3)[C@@H]1OC(=O)Nc1ccc2c(c1)OCO2,0.968 (inactive),0.894,-0.754,-6.1 (inactive),0.223 (inactive),0.613 (inactive)
O=C1O[C@H](c2ccccc2)[C@H](c2ccccc2)N2[C@H]1[C@@H](C(=O)N1CCN(c3ncccn3)CC1)[C@]1(C(=O)Nc3ccc(C#CC4(O)CCCCCC4)cc31)[C@H]2c1ccc(O)cc1,1.48 (inactive),0.817,-0.797,-1.28 (inactive),-0.168 (inactive),-0.101 (inactive)
CC(C)C[C@H]1NC(=O)CNC(=O)[C@@]23C(=O)N[C@@H](Cc4ccccc4)C2[C@H](C)[C@@]2(C)O[C@H]2C3/C=C/C/C=C\CNC1=O (stereo partly specified),0.282 (inactive),0.685,0.933,-5.94 (inactive),-0.386 (inactive),-0.0588 (inactive)
CCCC1(C(=O)OC)C=C2C(=C(C(C)C)C(=O)C2C)CN1 (stereo unspecified),-0.275 (inactive),-0.619,0.77,-6.18 (inactive),0.493 (inactive),0.473 (inactive)
CC(C)N1C(=O)[C@@]2(Cc3ccccc31)c1ccccc1C(=O)N(Cc1ccccc1)[C@H]2c1ccc(CO)cc1,-0.205 (inactive),-0.0467,-0.32,-0.075 (inactive),0.273 (inactive),0.685 (inactive)
COCCOC(=O)N1C(=O)[C@@]2(c3cc(C#CC4(O)CCCCCC4)ccc31)[C@H](C(N)=O)[C@H]1C(=O)O[C@H](c3ccccc3)[C@H](c3ccccc3)N1[C@@H]2c1ccc(OCCO)cc1,1.56 (inactive),0.73,-1.62,-0.51 (inactive),-0.0908 (inactive),-0.524 (inactive)
COCCCNC(=O)[C@]1(Cc2ccccc2CN=[N+]=[N-])N=C(c2ccc(OCCCO)cc2)O[C@@H]1c1ccccc1N=[N+]=[N-],0.228 (inactive),-0.184,-2.03,-0.994 (inactive),-0.364 (inactive),-0.601 (inactive)
[N-]=[N+]=NCc1ccccc1[C@H]1OC(c2ccc(OCCCO)cc2)=N[C@@]1(CCS(=O)(=O)c1ccccc1)C(=O)O,-0.0179 (inactive),0.446,0.0638,-5.36 (inactive),-0.0059 (inactive),-0.587 (inactive)
COC(=O)[C@@]1(Cc2ccc(F)cc2)[C@H]2c3cc(C(=O)N(C)C)n(Cc4ccsc4Br)c3C[C@H]2CN1C(=O)c1ccccc1,1.29 (inactive),0.102,-1.75,-5.36 (inactive),-0.219 (inactive),-1.12 (inactive)
COc1ccc([Si](C)(C)[C@@H]2[C@@H](CC(=O)N3Cc4ccccc4C[C@H]3CO)O[C@]3(C(=O)N(Cc4ccc(I)cc4)c4ccccc43)[C@H]2C)cc1,0.153 (inactive),0.477,-2.83,-2.35 (inactive),-0.67 (inactive),-0.295 (inactive)
Cc1ccc(N2C(=O)c3ccccc3[C@@H](C(=O)NCCN3CCOCC3)[C@@H]2c2ccc(CO)cc2)nc1,0.0616 (inactive),0.669,1.41,-1.67 (inactive),0.0197 (inactive),0.274 (inactive)
COC(=O)c1ccc(OC)c(/C=C\CC(OC(=O)c2ccncc2)c2ccccc2)c1 (stereo unspecified),0.601 (inactive),0.146,-1.33,-5.02 (inactive),-0.843 (inactive),-0.432 (inactive)
COC(=O)[C@@]1(Cc2ccc(F)cc2)[C@H]2c3cc(C(=O)N4CCCC4)n(CCc4c[nH]c5cc(F)ccc45)c3C[C@H]2CN1C(=O)c1ccccc1,0.0421 (inactive),0.684,-1.4,-2.5 (inactive),-0.332 (inactive),-0.589 (inactive)
COc1ccc(C(O)C2C=CC3C(=O)N(c4ccccc4)C(=O)C3N2Nc2ccccc2F)c2ccccc12 (stereo unspecified),1.56 (inactive),0.795,0.482,-3.14 (inactive),0.0395 (inactive),-0.3 (inactive)
C=C1C(=O)C=C2CN(C(=O)c3ccccc3)[C@@](Cc3ccc(F)cc3)(C(=O)OC)[C@@H]12,0.741 (inactive),0.459,-1.59,-4.76 (inactive),-2.23 (inactive),-3.76 (inactive)
C[C@]1(C(=O)O)c2ccccc2C(=O)N(Cc2cc(C(F)(F)F)cc(C(F)(F)F)c2)[C@H]1c1ccc(CO)cc1,0.17 (inactive),0.816,1.06,-2.61 (inactive),0.19 (inactive),0.362 (inactive)
CCCCN1CC=CC23O[C@@H]4/C=C\CCC(C)OC(=O)C4[C@H]2C(=O)N(CCO)[C@@H]3C1=O (stereo partly specified),0.874 (inactive),-0.629,-0.165,-5.58 (inactive),-0.967 (inactive),-0.862 (inactive)
CC[C@@H](O[Si](C#C[Si](C(C)C)(C(C)C)C(C)C)(C(C)C)C(C)C)c1cn(Cc2cccc(Cl)c2)nn1,0.242 (inactive),-0.0319,0.163,0.335 (inactive),0.212 (inactive),-0.0184 (inactive)
